About 83,000 compounds went through this panel and 20% of them were active in at least one assay; those are over-represented in the sample as a whole.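 Interpretation: 100, growth as untreated; towards 0, rising growth inhibition; 0, no net growth; 0 to -100, cell death. Compounds scoring below 10 were considered active.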 Activity calls are given as the source filed them.
What was measured:
Experiment in all cases: NCI-60 one-dose screen, 48 h (100 = growth as untreated, 0 = no growth, -100 = all killed)
NCI-H23 lung = conditions: 10 µM unless noted
DU-145 prostate = conditions: 10 µM unless noted
MDA-MB-231 breast = conditions: 10 µM unless noted
SF-268 CNS = conditions: 10 µM unless noted
SF-539 CNS = conditions: 10 µM unless noted
M14 melanoma = conditions: 10 µM unless noted
HCT-15 colon = conditions: 10 µM
HT29 colon = conditions: 10 µM unless noted
SNB-75 CNS = conditions: 10 µM unless noted
PC-3 prostate = conditions: 10 µM unless noted
UACC-62 melanoma = conditions: 10 µM unless noted
SK-MEL-28 melanoma = conditions: 10 µM unless noted
SN12C renal = conditions: 10 µM unless noted
ACHN renal = conditions: 10 µM unless noted
OVCAR-8 ovarian = conditions: 10 µM unless noted
OVCAR-5 ovarian = conditions: 10 µM unless noted
NCI/ADR-RES ovarian = conditions: 10 µM unless noted
MDA-MB-435 melanoma = conditions: 10 µM unless noted
HCT-116 colon = conditions: 10 µM unless noted
KM12 colon = conditions: 10 µM unless noted

Measured: growth

COc1ccc(C2=NN(c3ccccc3)C(c3sc(N(CCCl)CCCl)nc3Cl)C2)cc1 (centres undefined)
inactive: NCI-H23 lung 76.7% | DU-145 prostate 106% | MDA-MB-231 breast 68.4% | SF-268 CNS 86.8% | SF-539 CNS 104% | M14 melanoma 93.6% | HCT-15 colon 97.9% | HT29 colon 72.6% | SNB-75 CNS 74.2% | PC-3 prostate 69.5% | UACC-62 melanoma 65.1% | SK-MEL-28 melanoma 97.9% | SN12C renal 90.5% | ACHN renal 82.6% | OVCAR-8 ovarian 87.8% | OVCAR-5 ovarian 90.1% | NCI/ADR-RES ovarian 95.7% | MDA-MB-435 melanoma 90.5% | HCT-116 colon 67% | KM12 colon 81.4%

N#CC(C#N)=Cc1ccc2ccccc2c1
inactive: NCI-H23 lung 100% | DU-145 prostate 109% | MDA-MB-231 breast 106% | SF-268 CNS 116% | SF-539 CNS 107% | M14 melanoma 104% | HCT-15 colon 111% | HT29 colon 113% | SNB-75 CNS 103% | PC-3 prostate 95.7% | UACC-62 melanoma 115% | SK-MEL-28 melanoma 113% | SN12C renal 111% | ACHN renal 107% | OVCAR-8 ovarian 105% | OVCAR-5 ovarian 106% | NCI/ADR-RES ovarian 108% | MDA-MB-435 melanoma 114% | HCT-116 colon 107%

CC(C)(C)[Si](C)(C)OC1[C@@H](O[Si](C)(C)C(C)(C)C)[C@@H](CNC(=O)NC(=O)CF)O[C@H]1n1cnc2c(NC(=O)Nc3ccccc3)ncnc21 (some centres undefined)
inactive: NCI-H23 lung 64.7% | DU-145 prostate 47.6% | MDA-MB-231 breast 85.9% | SF-268 CNS 26.6% | SF-539 CNS 92.6% | M14 melanoma 73.2% | HCT-15 colon 80.7% | HT29 colon 25.6% | SNB-75 CNS 73.8% | PC-3 prostate 14.5% | UACC-62 melanoma 76.6% | SK-MEL-28 melanoma 93.2% | SN12C renal 44.3% | ACHN renal 71.8% | OVCAR-8 ovarian 51.4% | OVCAR-5 ovarian 91.5% | NCI/ADR-RES ovarian 71% | MDA-MB-435 melanoma 70.5% | HCT-116 colon 21.3% | KM12 colon 28.5%

COc1ccccc1N1CCN(CCc2c[nH]c3cc4c(cc23)OCO4)CC1
inactive: NCI-H23 lung 71.9% | DU-145 prostate 103% | MDA-MB-231 breast 79.8% | SF-268 CNS 91.6% | SF-539 CNS 77.8% | M14 melanoma 68.9% | HCT-15 colon 68% | HT29 colon 44.2% | SNB-75 CNS 91.6% | PC-3 prostate 58.4% | UACC-62 melanoma 69.2% | SK-MEL-28 melanoma 94.2% | SN12C renal 68.4% | ACHN renal 77.7% | OVCAR-8 ovarian 88.4% | OVCAR-5 ovarian 60.2% | NCI/ADR-RES ovarian 86% | MDA-MB-435 melanoma 78% | HCT-116 colon 42.5% | KM12 colon 84%

S=P(Nc1ccccc1)(Nc1ccccc1)c1ccccc1
inactive: NCI-H23 lung 92.5% | DU-145 prostate 122% | MDA-MB-231 breast 90% | SF-268 CNS 90.8% | SF-539 CNS 95.8% | M14 melanoma 97.7% | HCT-15 colon 104% | HT29 colon 104% | SNB-75 CNS 96.7% | PC-3 prostate 85.9% | UACC-62 melanoma 84.2% | SK-MEL-28 melanoma 119% | SN12C renal 104% | ACHN renal 102% | OVCAR-8 ovarian 111% | OVCAR-5 ovarian 99.6% | NCI/ADR-RES ovarian 88.3% | MDA-MB-435 melanoma 101% | HCT-116 colon 81.1% | KM12 colon 102%

NC(=O)SCC(=O)Nc1ccc([As](=O)(O)O)cc1
inactive: NCI-H23 lung 86.1% | DU-145 prostate 101% | MDA-MB-231 breast 90.8% | SF-268 CNS 100% | SF-539 CNS 83.8% | M14 melanoma 89.7% | HCT-15 colon 81.5% | HT29 colon 93.7% | SNB-75 CNS 96.6% | PC-3 prostate 77.8% | UACC-62 melanoma 97.3% | SK-MEL-28 melanoma 101% | SN12C renal 89.8% | ACHN renal 100% | OVCAR-8 ovarian 83.4% | OVCAR-5 ovarian 125% | NCI/ADR-RES ovarian 86.4% | MDA-MB-435 melanoma 98.5% | HCT-116 colon 85.6% | KM12 colon 97.6%

ClCCN(CCCl)C(c1ccccc1)c1ccc(Cl)cc1 (centres undefined)
inactive: NCI-H23 lung 77.3% | DU-145 prostate 69.5% | MDA-MB-231 breast 75.7% | SF-268 CNS 61.5% | SF-539 CNS 71.7% | M14 melanoma 90.4% | HCT-15 colon 82.9% | HT29 colon 63% | SNB-75 CNS 81.8% | PC-3 prostate 52% | UACC-62 melanoma 63.8% | SK-MEL-28 melanoma 102% | SN12C renal 41.1% | ACHN renal 28.9% | OVCAR-8 ovarian 77.7% | OVCAR-5 ovarian 118% | NCI/ADR-RES ovarian 79% | MDA-MB-435 melanoma 88% | HCT-116 colon 79.5% | KM12 colon 89.5%

Reference: PubChem BioAssay (NCI)
